According to PubChem BioAssay (NCATS):
Results filed as inconclusive are left out. Active and inactive are the calls of the source. Unless noted, calls come from the whole dose curve.

What was measured:
[1] = biological target: Vitamin D3 receptor (Homo sapiens) (UniProt P11473); assay: qHTS assay for small molecule agonists of vitamin D receptor signaling (AID 588543);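 note: 0% = DMSO basal and 100% = reference agonist control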
Outline: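 Measured: β-lactamase reporter activity (CCF4, 405 nm excitation, 460/530 nm emission) in HEK293T VDR-UAS-bla cells after 16 h compound exposure at 37 °C. Normalization against 50 nM 1α,25-dihydroxyvitamin D3 and DMSO; Hill-fit EC50.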

[2] = qHTS assay for small molecule agonists of retinoid X receptor alpha signaling (AID 588544); conditions: HEK293T RXRa-UAS-bla, beta-lactamase reporter, 18 h; 530 nm emission;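 for activation: 0% = DMSO basal wells and 100% = reference agonist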
[3] = biological target: Retinoic acid receptor RXR-alpha (Homo sapiens) (UniProt P19793); assay: as above
[4] = biological target: Thyroid hormone receptor beta (Homo sapiens) (UniProt P10828); assay: qHTS assay for small molecule agonists of thyroid hormone receptor beta signaling (AID 588545)
Outline: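 Cells (2500/well) were seeded, incubated 4 hrs at 37 C, dosed with a compound series, incubated 18 hrs, loaded with CCF4 dye for 2 hrs at RT, then read for fluorescence. Data were scaled between DMSO (0%) and 10 nM T3 (100%).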

[5] = qHTS assay for small molecule antagonists of retinoid X receptor alpha signaling (AID 588546; active = well fitted inhibition curve with a large enough effect in the signal ratio, with a control signal flat, not every such curve was filed as active; the % refers to the signal ratio;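 note: cells stimulated with 9-cis-retinoic acid as agonist; % is set by controls: 0 for no effect and ±100 for the full control effect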); conditions: HEK293T RXRa-UAS-bla, beta-lactamase ratio, antagonist mode; measured here: W530 green channel, cytotoxicity proxy
Outline: (§1)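 Beta-lactamase reporter inhibition, read as CCF4 fluorescence ratio (ex 405, em 460/530 nm) after 2 h at RT. HEK293T UAS-bla cells, 2500/well, were stimulated with 9-cis-RA at 500 or 100 nM final alongside test compound for 18 h at 37 C.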

[6] = biological target: Retinoic acid receptor RXR-alpha (Homo sapiens) (UniProt P19793); assay: as above; conditions: HEK293T RXRa-UAS-bla, beta-lactamase ratio, antagonist mode
Outline: as §1

[7] = biological target: Thyroid hormone receptor beta (Homo sapiens) (UniProt P10828); assay: qHTS assay for small molecule antagonists of thyroid hormone receptor beta signaling (AID 588547; active = well fitted inhibition curve with a large enough effect in the signal ratio, with a control signal flat, not every such curve was filed as active; the % refers to the signal ratio;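 note: cells stimulated with 0.4 nM T3 agonist during compound exposure; series mostly up to about 77 µM; % is set by controls: 0 for no effect and ±100 for the full control effect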); conditions: TR-UAS-bla HEK293, beta-lactamase ratio, antagonist mode, 18 h
Outline: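 TR-UAS-bla GripTite HEK293 cells in 2% charcoal/dextran FBS medium were preincubated 4 h at 37 C, given compound (0.59 nM to 92 uM) plus 0.4 nM T3 (final) for 18 h, then CCF4 for 2 h at RT; Hill fit gave IC50.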

[8] = biological target: Voltage-gated inwardly rectifying potassium channel KCNH2 (Homo sapiens) (UniProt Q12809); assay: qHTS Assay for Small Molecule Inhibitors of the Human hERG Channel Activity (AID 588834; active = well fitted curve in the direction sought with a large enough effect; an effect the other way counts as inactive or inconclusive;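 note: top concentration of the series differs between compounds; % is set by controls: 0 for no effect and ±100 for the full control effect; lower thallium flux fluorescence means stronger hERG block; nearly all actives have a fitted effect of over 50% in size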)
Outline: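 Blockade is seen as reduced FluxOR thallium-flux fluorescence in U2OS cells expressing hERG from a BacMam construct, in Opti-MEM with 2% FCS. Concentration-response data fitted to the Hill equation for AC50.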

[9] = qHTS assay for small molecule agonists of the antioxidant response element (ARE) signaling pathway (AID 651741; active = well fitted activation curve with a large enough effect in the signal ratio; the % refers to the signal ratio; note: % of control where 0% means no effect)
Outline: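 Compounds in DMSO are pinned onto HepG2 ARE-bla cells (2,000/well) that were preincubated 5 h; plates stay 16 h at 37 C, then beta-lactamase activity is detected with LiveBLAzer B/G substrate by fluorescence.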

[10] = qHTS assay for small molecule disruptors of the mitochondrial membrane potential - 1 hr assay (AID 651754); note: % is set by controls: 0 for no effect and ±100 for the full control effect; nearly all actives have a fitted effect of over 35% in size
Outline: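 HepG2 cells, attached overnight, were exposed to compound for 1 hr at 37C, then stained 30 min with a potentiometric dye. Ratio of red aggregate (590nm) to green monomer (535nm) fluorescence reports membrane potential; collapse shifts signal toward green.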

[11] = qHTS assay for small molecule disruptors of the mitochondrial membrane potential - 5 hr assay (AID 651755); note: % is set by controls: 0 for no effect and ±100 for the full control effect; nearly all actives have a fitted effect of over 40% in size
Outline: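 HepG2 cells, attached overnight at 37C, were exposed to compound or DMSO for 5 hr at 37C, 5% CO2. Mito-MPS dye was then added for 30 min, and fluorescence read at 490/535 nm (monomers) and 540/590 nm (aggregates).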

[12] = biological target: Tumor necrosis factor (Homo sapiens) (UniProt P01375); assay: qHTS assay to identify small molecules that stimulate Tumor Necrosis Factor-alpha (TNF-alpha) secretion (AID 651757; active = well fitted curve in the direction sought with a large enough effect in the signal ratio; the % refers to the signal ratio; note: 0% is about no effect)
Outline: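 THP-1 cells (3000/well) exposed to compounds 17 hrs at 37 C. Secreted TNF-alpha detected by HTRF with cryptate- and XL665-labeled anti-TNF-alpha antibodies after 3 hr at room temperature.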

[13] = biological target: Luciferin 4-monooxygenase (Photinus pyralis) (UniProt P08659); assay: Biochemical firefly luciferase enzyme assay for NPC (AID 624030; active = well fitted curve in the direction sought with a large enough effect; an effect the other way counts as inactive or inconclusive;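 note: purified P. pyralis luciferase at 10 nM with luciferin and ATP substrate; series mostly up to about 59 µM; 0% = DMSO and -100% = full luciferase inhibition by PTC124 control; nearly all actives have a fitted effect of over 70% in size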)
Outline: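 Counter-screen for direct inhibition of the luciferase enzyme by approved-drug library compounds, run at 10 nM enzyme in 50 mM Tris acetate (final). Luminescence was read within 5 min of enzyme-buffer addition and normalized to PTC124 versus DMSO (0%).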

[14] = S16 Schwann cell viability assay (CellTiter-Glo assay) (AID 624031; active = well fitted curve in the direction sought with a large enough effect; an effect the other way counts as inactive or inconclusive;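 note: cellular ATP luminescence as a viability measure; series mostly up to about 58 µM; plate controls were DMSO-treated cells for no effect and cell-free wells for full effect; nearly all actives have a fitted effect of over 70% in size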)
Outline: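 Untransfected S16 rat Schwann cells; compound 24 h, 37 °C/5% CO2; CellTiter-Glo ATP luminescence. % activity vs no-cell wells and DMSO controls (0%); concentration-effect curves classed by r2, response magnitude, activity.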

[15] = S16 Schwann cell PMP22 intronic element firefly luciferase assay (AID 624032; active = well fitted curve in the direction sought with a large enough effect; an effect the other way counts as inactive or inconclusive;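 note: series mostly up to about 58 µM; plate controls were DMSO for no effect and PTC124 positive control mean for full effect; nearly all actives have a fitted effect of over 30% in size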)
Outline: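 Rat S16 Schwann cells stably carrying a PMP22 intronic element-driven Fluc reporter were seeded overnight, then exposed to compounds for 24 h at 37 °C. Luminescence was normalized to PTC124 (positive control) and DMSO (0% activity).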

[16] = S16 Schwann cell PMP22 intronic element beta-lactamase assay (AID 624044);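 note: 0% = DMSO and -100% = potassium clavulanate positive control; nearly all actives have a fitted effect of over 15% in size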
Outline: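 Rat S16 Schwann cells with beta-Lac driven by a PMP22 intronic element, compound-treated 24 h at 37 °C. LiveBLAzer FRET B/G read: 460 nm normalized to potassium clavulanate vs DMSO; 535 nm FRET as viability; concentration-effect curves classified.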

[17] = qHTS assay for small molecule activators of the p53 signaling pathway (AID 651743; active = well fitted activation curve with a large enough effect in the signal ratio, not every such curve was filed as active; the % refers to the signal ratio; note: series mostly up to about 92 µM; % of control where 0% means no effect); conditions: HCT-116 p53RE-bla, beta-lactamase FRET ratio, 16 h; stronger effect = higher value
Outline: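 Cell-based beta-lactamase reporter (p53 response elements, HCT-116 background). After a 5-hour preincubation, cells received compound for 16 hours at 37 C; substrate development ran 2 hours at room temperature.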

[18] = qHTS assay for small molecule activators of the nuclear factor-kappa B (NF-kB) signaling pathway (AID 651749; active = well fitted activation curve with a large enough effect in the signal ratio; the % refers to the signal ratio; note: series mostly up to about 77 µM; % of control where 0% means no effect); conditions: NF-kB-bla ME-180 cells, beta-lactamase FRET ratio, 16 h; stronger effect = higher value
Outline: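 Screening used 2,000 ME-180 reporter cells per well exposed to pinned compound (23 nL) or DMSO; after 16 hr at 37C, beta-lactamase expression under NF-kB control was assessed through FRET.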

[19] = qHTS assay to identify small molecules that stimulate interleukin-8 (IL-8) secretion (AID 651758; active = well fitted activation curve with a large enough effect in the signal ratio; the % refers to the signal ratio; note: 0% is about no effect)
Outline: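 THP-1, 2000 cells/well; cpd 16 h, 37 C; add cryptate + XL665 anti-IL-8 Abs; RT 1-3 h; TR-FRET read.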

[20] = qHTS assay for environmental chemicals that activate the Aryl hydrocarbon Receptor (AhR) signaling pathway (AID 651777; active = well fitted curve in the direction sought with a large enough effect; an effect the other way counts as inactive or inconclusive; note: potency is the fitted concentration of half-maximal effect; nearly all actives have a fitted effect of over 15% in size); conditions: 1A2-DRE human hepatoma cells, luciferase, 24 h
Outline: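 Luminescence read-out: One-Glo added for 30 min at RT after 24 hr compound treatment (37 C, 5% CO2) of human hepatoma cells expressing a DRE/CYP1A2 promoter–luciferase reporter; increased signal indicates AhR activation.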

Thyroid hormone receptor beta (Homo sapiens), sequence (P10828 whole entry, looked up): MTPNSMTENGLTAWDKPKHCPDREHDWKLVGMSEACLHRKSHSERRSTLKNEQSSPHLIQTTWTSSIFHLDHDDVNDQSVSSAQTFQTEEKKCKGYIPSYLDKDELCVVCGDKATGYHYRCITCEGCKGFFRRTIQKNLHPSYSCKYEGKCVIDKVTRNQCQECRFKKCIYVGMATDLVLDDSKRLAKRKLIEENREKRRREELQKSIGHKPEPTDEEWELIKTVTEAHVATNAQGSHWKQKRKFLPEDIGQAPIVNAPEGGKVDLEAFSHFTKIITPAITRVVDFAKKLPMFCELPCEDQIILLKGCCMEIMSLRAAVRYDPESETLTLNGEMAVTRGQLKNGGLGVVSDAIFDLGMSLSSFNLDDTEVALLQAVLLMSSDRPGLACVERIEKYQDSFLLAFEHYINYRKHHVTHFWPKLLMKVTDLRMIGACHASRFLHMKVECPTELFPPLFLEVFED
Retinoic acid receptor RXR-alpha (Homo sapiens), sequence (P19793 whole entry, looked up): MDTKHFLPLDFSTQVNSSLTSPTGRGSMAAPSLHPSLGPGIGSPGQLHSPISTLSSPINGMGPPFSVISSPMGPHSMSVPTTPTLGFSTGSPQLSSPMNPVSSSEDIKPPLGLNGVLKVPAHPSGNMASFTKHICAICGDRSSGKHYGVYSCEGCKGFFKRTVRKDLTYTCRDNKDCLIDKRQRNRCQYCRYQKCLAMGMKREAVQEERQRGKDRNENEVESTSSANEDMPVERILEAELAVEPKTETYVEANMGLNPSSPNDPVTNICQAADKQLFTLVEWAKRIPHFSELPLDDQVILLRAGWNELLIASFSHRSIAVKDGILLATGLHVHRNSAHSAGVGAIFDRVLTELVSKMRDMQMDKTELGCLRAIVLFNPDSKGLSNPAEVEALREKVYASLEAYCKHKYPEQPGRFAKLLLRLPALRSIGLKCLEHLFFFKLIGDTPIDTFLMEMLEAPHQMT
Vitamin D3 receptor (Homo sapiens), sequence (P11473 whole entry, looked up): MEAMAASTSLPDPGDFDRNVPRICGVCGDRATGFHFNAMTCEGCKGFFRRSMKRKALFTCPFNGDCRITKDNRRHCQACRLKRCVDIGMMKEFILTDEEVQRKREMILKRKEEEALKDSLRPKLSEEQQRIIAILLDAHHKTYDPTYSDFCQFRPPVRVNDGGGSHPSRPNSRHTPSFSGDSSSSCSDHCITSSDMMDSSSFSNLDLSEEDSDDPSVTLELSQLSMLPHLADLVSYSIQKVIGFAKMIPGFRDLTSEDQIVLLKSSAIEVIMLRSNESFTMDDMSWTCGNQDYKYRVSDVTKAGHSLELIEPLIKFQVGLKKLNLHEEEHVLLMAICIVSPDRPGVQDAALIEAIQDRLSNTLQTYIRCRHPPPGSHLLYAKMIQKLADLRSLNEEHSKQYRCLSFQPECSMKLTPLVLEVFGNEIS
Luciferin 4-monooxygenase (Photinus pyralis), sequence (P08659 whole entry, looked up): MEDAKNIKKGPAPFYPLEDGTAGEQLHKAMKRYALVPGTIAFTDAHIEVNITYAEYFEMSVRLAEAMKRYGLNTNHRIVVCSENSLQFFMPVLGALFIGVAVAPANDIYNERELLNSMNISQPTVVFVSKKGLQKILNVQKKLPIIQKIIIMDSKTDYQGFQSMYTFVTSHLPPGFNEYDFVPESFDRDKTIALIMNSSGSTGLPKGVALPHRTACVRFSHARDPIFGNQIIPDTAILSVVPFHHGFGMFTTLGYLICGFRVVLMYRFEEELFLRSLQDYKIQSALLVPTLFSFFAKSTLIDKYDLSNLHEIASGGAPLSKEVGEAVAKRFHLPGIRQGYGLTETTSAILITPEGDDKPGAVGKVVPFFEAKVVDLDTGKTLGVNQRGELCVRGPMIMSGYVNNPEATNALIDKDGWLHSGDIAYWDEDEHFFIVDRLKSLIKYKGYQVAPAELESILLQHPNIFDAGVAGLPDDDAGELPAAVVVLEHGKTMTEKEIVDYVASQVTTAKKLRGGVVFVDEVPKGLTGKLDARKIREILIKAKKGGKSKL
Voltage-gated inwardly rectifying potassium channel KCNH2 (Homo sapiens), sequence (Q12809 whole entry, looked up): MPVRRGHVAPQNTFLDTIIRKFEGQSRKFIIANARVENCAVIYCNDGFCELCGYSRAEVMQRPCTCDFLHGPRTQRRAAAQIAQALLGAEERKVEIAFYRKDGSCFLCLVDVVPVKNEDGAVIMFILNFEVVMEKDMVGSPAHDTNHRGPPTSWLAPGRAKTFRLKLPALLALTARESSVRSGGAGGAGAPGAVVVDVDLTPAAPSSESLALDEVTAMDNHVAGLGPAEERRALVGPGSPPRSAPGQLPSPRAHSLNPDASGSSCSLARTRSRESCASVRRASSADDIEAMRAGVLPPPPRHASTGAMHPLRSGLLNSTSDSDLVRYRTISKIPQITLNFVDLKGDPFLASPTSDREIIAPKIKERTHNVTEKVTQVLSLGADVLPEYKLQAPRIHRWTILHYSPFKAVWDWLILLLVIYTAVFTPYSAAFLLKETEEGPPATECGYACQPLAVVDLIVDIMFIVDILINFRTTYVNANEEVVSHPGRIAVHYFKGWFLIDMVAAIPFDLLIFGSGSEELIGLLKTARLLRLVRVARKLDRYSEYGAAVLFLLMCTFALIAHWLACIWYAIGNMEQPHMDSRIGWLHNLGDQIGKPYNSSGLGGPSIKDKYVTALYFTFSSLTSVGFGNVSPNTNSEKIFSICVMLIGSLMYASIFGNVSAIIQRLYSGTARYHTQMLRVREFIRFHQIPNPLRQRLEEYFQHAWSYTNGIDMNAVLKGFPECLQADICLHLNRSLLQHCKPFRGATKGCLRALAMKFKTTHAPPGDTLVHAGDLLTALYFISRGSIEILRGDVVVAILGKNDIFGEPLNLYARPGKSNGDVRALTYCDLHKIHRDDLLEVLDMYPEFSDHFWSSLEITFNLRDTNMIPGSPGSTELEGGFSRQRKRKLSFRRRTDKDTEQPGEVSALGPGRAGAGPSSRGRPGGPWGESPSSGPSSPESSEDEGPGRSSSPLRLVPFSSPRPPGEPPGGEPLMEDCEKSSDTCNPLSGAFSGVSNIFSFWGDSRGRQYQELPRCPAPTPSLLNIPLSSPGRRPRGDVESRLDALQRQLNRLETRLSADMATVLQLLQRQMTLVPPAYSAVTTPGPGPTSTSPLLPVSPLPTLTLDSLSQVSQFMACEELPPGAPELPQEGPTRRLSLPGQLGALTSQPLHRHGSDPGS
Tumor necrosis factor (Homo sapiens), sequence (P01375 whole entry, looked up): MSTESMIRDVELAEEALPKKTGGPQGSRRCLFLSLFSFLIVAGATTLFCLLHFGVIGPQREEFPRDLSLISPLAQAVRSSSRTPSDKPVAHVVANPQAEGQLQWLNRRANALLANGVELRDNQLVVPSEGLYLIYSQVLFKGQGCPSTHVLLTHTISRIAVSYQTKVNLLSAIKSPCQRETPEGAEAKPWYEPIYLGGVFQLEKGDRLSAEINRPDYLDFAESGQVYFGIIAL

C=C1C[C@]23C[C@@]1(O)CC[C@H]2[C@@]12C=C[C@H](O)[C@@](C)(C(=O)O1)[C@H]2[C@@H]3C(=O)O
inactive: outcome [1] | outcome [3] | outcome [4] | max response [6] 6.93% | activity change % (negative = inhibition) [7] 23.9% | outcome [8] | outcome [9] | outcome [10] | outcome [11] | outcome [12]
-10.6%: max response [2]
4.31%: max response [5]

CCOC(=O)C(CCc1ccccc1)NC(C)C(=O)N1Cc2ccccc2CC1C(=O)O (configuration not stated)
inactive: outcome [13] | outcome [14] | outcome [15] | outcome [16]

CCc1cccc2c3c([nH]c12)[C@@](CC)(CC(=O)O)OCC3
inactive: outcome [13] | outcome [14] | outcome [15] | outcome [16]

CCC(=O)OCC(=O)[C@@]1(OC(=O)CC)[C@@H](C)C[C@H]2[C@@H]3CCC4=CC(=O)C=C[C@]4(C)[C@@]3(F)[C@@H](O)C[C@@]21C
inactive: outcome [13]

COc1ccc(CCC(=O)c2c(O)cc(O[C@@H]3O[C@H](CO)[C@@H](O)[C@H](O)[C@H]3O[C@@H]3O[C@@H](C)[C@H](O)[C@@H](O)[C@H]3O)cc2O)cc1O
-15.7%: max response [5]
inactive: outcome [1] | outcome [3] | outcome [4] | max response [6] 10.3% | activity change % (negative = inhibition) [7] -11.4% | outcome [8] | outcome [9] | activation [17] -3.41% | activation [18] -2.14% | outcome [10] | outcome [11] | outcome [19]
1.28%: max response [2]

O=C(/C=C/C=C/c1ccc2c(c1)OCO2)N1CCCCC1
active: Potency [20] 14.1 µM
inactive: outcome [1] | outcome [4] | activity change % (negative = inhibition) [7] -4.09% | outcome [9] | activation [17] -2.18% | activation [18] -1.08%
